Test results reported in PubChem BioAssay (EPA / NIEHS).
Active and inactive are the calls of the source. The calls were made as follows: active = hit-call score of the fitted dose curve at least 0.9, where 1 is the maximum; inactive = score below 0.9.

What follows are molecules tested on Fatty acid synthase (Homo sapiens) (UniProt P49327) (assay: LTEA_HepaRG_FASN: Life Technologies and Expression Analysis (LTEA) Assay for Fatty Acid Synthase (FASN) using HepaRG (AID 2283448)). Details: mRNA level, 48 h; actives raise or lower the signal.
Sequence of Fatty acid synthase (Homo sapiens) (P49327 whole entry, looked up): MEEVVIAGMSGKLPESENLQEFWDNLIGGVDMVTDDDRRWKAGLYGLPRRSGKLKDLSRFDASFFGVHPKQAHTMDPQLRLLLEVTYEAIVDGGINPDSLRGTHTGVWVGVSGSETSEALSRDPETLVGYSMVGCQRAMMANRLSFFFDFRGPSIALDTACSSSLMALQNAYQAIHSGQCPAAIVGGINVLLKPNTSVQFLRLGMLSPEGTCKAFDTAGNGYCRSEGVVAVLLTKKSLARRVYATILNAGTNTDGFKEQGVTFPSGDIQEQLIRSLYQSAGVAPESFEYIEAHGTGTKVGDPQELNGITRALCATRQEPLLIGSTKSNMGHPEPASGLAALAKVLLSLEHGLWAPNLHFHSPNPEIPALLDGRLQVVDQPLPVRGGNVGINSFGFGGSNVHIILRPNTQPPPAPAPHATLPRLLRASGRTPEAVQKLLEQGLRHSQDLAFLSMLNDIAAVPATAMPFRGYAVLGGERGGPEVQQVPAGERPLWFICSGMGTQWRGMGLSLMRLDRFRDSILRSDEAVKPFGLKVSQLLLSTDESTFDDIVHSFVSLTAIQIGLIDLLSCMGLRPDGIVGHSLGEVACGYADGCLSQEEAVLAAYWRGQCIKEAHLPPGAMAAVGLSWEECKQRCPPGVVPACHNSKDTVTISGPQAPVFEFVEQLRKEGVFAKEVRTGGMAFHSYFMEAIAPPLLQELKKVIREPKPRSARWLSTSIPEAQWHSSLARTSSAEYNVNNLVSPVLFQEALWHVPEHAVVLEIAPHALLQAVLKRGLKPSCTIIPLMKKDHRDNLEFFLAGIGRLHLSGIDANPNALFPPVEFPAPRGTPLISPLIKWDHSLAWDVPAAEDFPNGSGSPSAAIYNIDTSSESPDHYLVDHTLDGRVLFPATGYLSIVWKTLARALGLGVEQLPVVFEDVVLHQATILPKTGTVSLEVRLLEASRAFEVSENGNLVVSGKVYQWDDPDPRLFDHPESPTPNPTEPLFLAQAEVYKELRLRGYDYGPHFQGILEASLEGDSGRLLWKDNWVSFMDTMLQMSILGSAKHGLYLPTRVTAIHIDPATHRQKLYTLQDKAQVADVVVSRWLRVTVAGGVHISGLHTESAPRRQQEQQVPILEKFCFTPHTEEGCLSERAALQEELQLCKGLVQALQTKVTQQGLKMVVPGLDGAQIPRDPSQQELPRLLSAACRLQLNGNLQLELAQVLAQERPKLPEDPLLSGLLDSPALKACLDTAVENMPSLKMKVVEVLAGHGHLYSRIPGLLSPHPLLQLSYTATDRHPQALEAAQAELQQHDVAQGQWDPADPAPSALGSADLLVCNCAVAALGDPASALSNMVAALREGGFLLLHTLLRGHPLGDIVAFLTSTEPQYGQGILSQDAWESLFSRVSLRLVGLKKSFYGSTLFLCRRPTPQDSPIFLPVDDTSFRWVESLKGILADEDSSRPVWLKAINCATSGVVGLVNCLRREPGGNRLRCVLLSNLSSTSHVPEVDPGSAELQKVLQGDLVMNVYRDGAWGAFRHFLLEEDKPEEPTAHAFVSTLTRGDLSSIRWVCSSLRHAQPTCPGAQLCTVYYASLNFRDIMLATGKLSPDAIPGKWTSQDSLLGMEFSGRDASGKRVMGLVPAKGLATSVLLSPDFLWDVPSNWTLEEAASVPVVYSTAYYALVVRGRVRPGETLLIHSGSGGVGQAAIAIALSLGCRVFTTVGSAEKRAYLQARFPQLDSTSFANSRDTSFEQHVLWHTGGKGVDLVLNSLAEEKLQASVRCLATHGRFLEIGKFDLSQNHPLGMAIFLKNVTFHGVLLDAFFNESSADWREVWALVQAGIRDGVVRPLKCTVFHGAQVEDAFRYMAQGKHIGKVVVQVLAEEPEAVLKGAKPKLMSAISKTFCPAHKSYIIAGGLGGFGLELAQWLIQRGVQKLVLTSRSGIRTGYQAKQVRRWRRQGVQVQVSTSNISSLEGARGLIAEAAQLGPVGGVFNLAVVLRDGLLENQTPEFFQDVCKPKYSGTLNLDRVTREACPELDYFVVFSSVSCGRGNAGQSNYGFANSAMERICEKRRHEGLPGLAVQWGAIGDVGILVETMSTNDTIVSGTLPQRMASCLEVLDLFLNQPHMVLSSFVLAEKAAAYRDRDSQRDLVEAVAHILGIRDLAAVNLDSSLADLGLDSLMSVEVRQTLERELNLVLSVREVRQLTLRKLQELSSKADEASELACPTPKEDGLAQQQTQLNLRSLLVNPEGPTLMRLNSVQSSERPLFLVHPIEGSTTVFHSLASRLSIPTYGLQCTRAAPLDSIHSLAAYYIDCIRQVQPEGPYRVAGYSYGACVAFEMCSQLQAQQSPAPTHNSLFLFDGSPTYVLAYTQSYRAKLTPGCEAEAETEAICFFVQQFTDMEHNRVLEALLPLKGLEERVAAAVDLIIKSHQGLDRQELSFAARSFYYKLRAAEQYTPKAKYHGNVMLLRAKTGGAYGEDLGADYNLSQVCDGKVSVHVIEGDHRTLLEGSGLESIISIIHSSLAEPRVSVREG
Protocol: LTEA_HepaRG is a cell based, multiplexed-readout assay that uses HepaRG, a human liver cell line, with measurements taken at 48 hours after chemical dosing on a 96-well plate.LTEA_HepaRG_FASN is one of 102 assay component(s) measured in the LTEA HepaRG cell culture assay. It is a marker of Steatosis.Data from the assay component LTEA_HepaRG_FASN was analyzed into 1 endpoint. This assay endpoint, LTEA_HepaRG_FASN, was analyzed with bidirectional fitting relative to DMSO as the negative control and baseline of activity. Using a type of inducible reporter, measures of mRNA induction for gain or loss-of-signal activity can be used to understand regulation of transcription factor activity. To generalize the intended target to other relatable targets, this assay endpoint is annotated to the lyase intended target family, where the subfamily is fatty acid synthase.
A total of 1060 chemcials from the ToxCast library were tested in eight-point concentration-response experiments. Cell culture and cytotoxicity assays were conducted at Thermo Fisher Scientific's Custom Services facility (Madison, WI). A single lot of human HepaRG cells (Thermo Fisher Scientific, Frederick, MD) was used for the cell culture experiments. 96-well format collagen type I coated plates of human HepaRG cells were prepared using established methods. Briefly, cryopreserved HepaRG cells were thawed, plated at a density of approximately 100,000 cells/well in HepaRG Thaw, Plate, and General Purpose media (HPRG770, Thermo Fisher Scientific), and incubated for 48 hours. 0.5% DMSO was selected as vehicle control to balance the requisite need of DMSO in HepaRG cultures to maintain differentiation (for example, baseline metabolism, proportions of hepatocytes vs. cholangiocytes), while enabling further hepatic receptor pathway activation (for example, PXR and CAR) in response to chemical exposure. 48 hours after plating, the culture medium was replaced with HepaRG Serum-Free Incudtion Media. Cells were exposed to each test chemical in duplicate and maintained in CO2 incubators for another 48 hours. Chemical plates were thawed to room temperature and 200x concentrations of treatment groups were prepared. 8-point conentration-reponse curves were made with the highest exposure at 100 uM, followed by half-log dilutions, all in 0.5% DMSO. Each test plate contained variouse controls, induction positive controls (1mM phenobarbital), cytotoxicity positive controls ([…] aflatoxin B1), vehicle controls (0.5% DMSO), and total lysis controls (0.5% DMSO). Cell morphology images were taken using an Essen IncuCyte FLR automated microscope, with six 96-well plates imaged in about 24 minutes. Images were captured and exported and JPEG files. Spent culture media was transfered to black-well plates for the LDH assay, and remaining media was sorted at -80 C for later use. Cells were treated with RLT buffer and frozen until shipped for gene expression analysis. Total RNA was isolated from the cell suspension in 75 uL of Buffer RLT (Qiagen, Germantown, MD 20874) by Quintiles/Expression Analysis (Durham, NC) using a custom isolation procedure. Total RNA from each plate well was transferred to a preamplification plate. Fluidigm's 96.96 Dynamic ArrayTM (Fluidigm, Amsterdam, the Netherlands) technology was used for gene expression analyses by quantitative reverse transcription polymerase chain reaction (qRT-PCR, performed by Quintiles/Expression Analysis, Durham, NC)89. Standard TaqManTM Assays (Applied Biosystems/ThermoFisher Scientific, Foster City, CA) were used to assess the expression of 93 genes selected based on their selectivity and sensitivity to important hepatic receptors known to be modulated by environmental chemicals; importance in human hepatocyte functionality; and hepatotoxicity. […]
With CCCN(CCC)N=O the outcome was “inactive”. CN(C)CCO was tested, and the outcome was “inactive”. With Oc1c(Cl)c(Cl)c(Cl)c(Cl)c1Cl the AC50 was 1.87 µM (active). For Oc1ccc(C(c2ccc(O)cc2)(C(F)(F)F)C(F)(F)F)cc1, the AC50 was 90.7 µM (active). For Cc1ccccc1CO[C@@H]1C[C@@]2(C(C)C)CC[C@]1(C)O2, the outcome was “inactive”. In the case of Cc1ccccc1[N+](=O)[O-], the outcome is reported as “inactive”. With O=C(NC(=O)c1cc(F)c(F)cc1Cl)Nc1cc(F)ccc1N1CCC(C(=O)O)CC1 the outcome was “inactive”. For Cc1ccccc1O, the outcome was “inactive”. For CO/C=C(/C(=O)OC)c1ccccc1COc1cccc(C(F)(F)F)n1, the AC50 was 9 µM (active). For Cc1cc2c3c(c1)C(c1ccccc1)=N[C@@H](NC(=O)c1ccncc1)C(=O)N3CC2, the AC50 was 50 µM (active). With Nc1ccc(-c2ccc(N)cc2)cc1 the outcome was “inactive”. In the case of ClC1=C(Cl)[C@]2(Cl)[C@@H]3[C@@H]4C[C@@H]([C@H]5O[C@@H]45)[C@@H]3[C@@]1(Cl)C2(Cl)Cl, the outcome is reported as “inactive”. O=C(NC(=O)c1c(F)cccc1F)Nc1cc(Cl)c(OC(F)(F)C(F)F)c(Cl)c1 was tested, and the AC50 was 50 µM (active). With CCOCCOC(C)=O the outcome was “inactive”. For c1ccc(-c2ccccc2)cc1, the outcome was “inactive”. For COc1ccc(O)c(C(C)(C)C)c1, the outcome was “inactive”. For CC(C)(O)C(=O)Nc1ccc([N+](=O)[O-])c(C(F)(F)F)c1, the outcome was “inactive”. In the case of CC(C)C(=O)OCC(C)(C)C(OC(=O)C(C)C)C(C)C (stereo not given), the outcome is reported as “inactive”. For C[C@]12CCC(=O)C=C1CC[C@@H]1[C@@H]2CC[C@]2(C)C(=O)CC[C@@H]12, the AC50 was 82.7 µM (active). With CCSC(=O)N(CC)C1CCCCC1 the outcome was “inactive”. In the case of CCOC(=O)C(O)(c1ccc(Cl)cc1)c1ccc(Cl)cc1, the outcome is reported as “inactive”. For ClC1=C(Cl)[C@]2(Cl)[C@@H]3[C@H]4C[C@H]([C@@H]5O[C@H]45)[C@@H]3[C@@]1(Cl)C2(Cl)Cl, the AC50 was 87.6 µM (active). For O=C(O)C(F)(F)C(F)(F)C(F)(F)C(F)(F)C(F)(F)F, the outcome was “inactive”. CN(C)c1nc(=O)n(C2CCCCC2)c(=O)n1C was tested, and the outcome was “inactive”. In the case of c1cc2ccc3cccc4ccc(c1)c2c34, the outcome is reported as “inactive”. C[C@]12CCC(=O)C=C1CC[C@@H]1[C@@H]2CC[C@@]2(C)[C@H]1CC[C@]2(C)O was tested, and the AC50 was 66.1 µM (active). With CCCCCCCCCC[N+](C)(C)CCCCCCCCCC the AC50 was 42.7 µM (active). With CCC(C)c1cc([N+](=O)[O-])cc([N+](=O)[O-])c1O (stereo not given) the AC50 was 1.16 µM (active). With Cc1cc(-c2ccc(N)c(C)c2)ccc1N the AC50 was 25.1 µM (active). With CC(C)(c1ccccc1)c1ccc(O)cc1 the outcome was “inactive”. CCCCCCOC(=O)c1ccccc1C(=O)OCCCCCC was tested, and the outcome was “inactive”. In the case of ClC1=C(Cl)[C@]2(Cl)[C@@H]3[C@@H](Cl)[C@H]4O[C@H]4[C@@H]3C1(Cl)C2(Cl)Cl, the outcome is reported as “inactive”. For Cc1ccc(O)c(C)c1, the outcome was “inactive”. With Cc1cccc(C)c1N the outcome was “inactive”. With CCOP(=S)(OCC)SCSC(C)(C)C the outcome was “inactive”. In the case of CCC(=O)O[C@H]1CC[C@H]2[C@@H]3CCC4=CC(=O)CC[C@]4(C)[C@H]3CC[C@]12C, the outcome is reported as “inactive”. For Clc1ccc(C(c2ccccc2Cl)C(Cl)(Cl)Cl)cc1 (stereo not given), the AC50 was 50 µM (active). NS(=O)(=O)C(F)(F)C(F)(F)C(F)(F)C(F)(F)C(F)(F)C(F)(F)C(F)(F)C(F)(F)F was tested, and the AC50 was 12.9 µM (active). In the case of Clc1ccc(Cl)cc1, the outcome is reported as “inactive”. CCCCCCCCOC(=O)c1ccccc1C(=O)OCCCCCCCC was tested, and the outcome was “inactive”.
